Measured values reported in the supplement of paper PMC10849652.
Targets with a hit are over-represented here; the source holds about 7,900 in all. About 0.6% of all pairs of compound and target were hits. Values without a mark were called inactive.

Assays:
Test in all cases: log2 fold change, soluble protein after heating vs DMSO (PISA); higher = thermal stabilisation; K562 cells, 10 uM, 30 min; active = over 0.2 and 3.5 SD of the protein, either way, in both replicates (recomputed)
[1] = compound: COC1=CC=C(C=C1)CN2C=CC3=C2C=C(C=C3)C(=O)NO
How it was run: (§1)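 K562 cells at 2×10^6 cells/mL were given 10 μM compound for 30 min. Aliquots then went through 3 min of heating across 48°C-58°C, were pooled, and were extracted in PBS with 0.5% NP-40 at 4°C, and the supernatant after 21,000xg for 90 min was quantified by TMTpro 16plex LC-MS/MS with channel sums equalised. Thermal stability relative to control samples, from duplicates, is given as log2 fold change.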

filanesib = compound: CON(C)C(=O)N1N=C(c2cc(F)ccc2F)S[C@@]1(CCCN)c1ccccc1 [filanesib]
How it was run: as §1

zotarolimus = compound: CO[C@H]1C[C@@H]2CC[C@@H](C)[C@@](O)(O2)C(=O)C(=O)N2CCCC[C@H]2C(=O)O[C@H]([C@H](C)C[C@@H]2CC[C@H](n3cnnn3)[C@H](OC)C2)CC(=O)[C@H](C)/C=C(\C)[C@@H](O)[C@@H](OC)C(=O)[C@H](C)C[C@H](C)/C=C/C=C/C=C/1C [zotarolimus]
How it was run: as §1

idasanutlin = compound: COc1cc(C(=O)O)ccc1NC(=O)[C@@H]1N[C@@H](CC(C)(C)C)[C@](C#N)(c2ccc(Cl)cc2F)[C@H]1c1cccc(Cl)c1F [idasanutlin]
How it was run: as §1

alisertib = compound: COc1cc(Nc2ncc3c(n2)-c2ccc(Cl)cc2C(c2c(F)cccc2OC)=NC3)ccc1C(=O)O [alisertib]
How it was run: as §1

[2] = compound: COc1cc2nc(-c3cc(F)ccc3O)nc(N[C@@H]3CNC[C@H]3C(C)(C)O)c2cc1OC
How it was run: as §1

gefitinib = compound: COc1cc2ncnc(Nc3ccc(F)c(Cl)c3)c2cc1OCCCN1CCOCC1 [gefitinib]
How it was run: as §1

[3] = compound: COc1cccc2cc(-c3nc([C@H]4CC[C@H](C(=O)O)CC4)n4ncnc(N)c34)[nH]c12
How it was run: as §1

lapatinib = compound: CS(=O)(=O)CCNCc1ccc(-c2ccc3ncnc(Nc4ccc(OCc5cccc(F)c5)c(Cl)c4)c3c2)o1 [lapatinib]
How it was run: as §1

pictilisib = compound: CS(=O)(=O)N1CCN(Cc2cc3nc(-c4cccc5[nH]ncc45)nc(N4CCOCC4)c3s2)CC1 [pictilisib]
How it was run: as §1

[4] = compound: CS(=O)(=O)c1ccc(-c2cnc(N)c(C(=O)Nc3ccccc3)n2)cc1
How it was run: as §1

crizotinib = compound: C[C@@H](Oc1cc(-c2cnn(C3CCNCC3)c2)cnc1N)c1c(Cl)ccc(F)c1Cl [crizotinib]
How it was run: as §1

[5] = compound: C[C@@H]1COCCN1C2=NC(=NC(=C2)C3(CC3)S(=O)(=O)C)C4=C5C=CNC5=CC=C4
How it was run: as §1

[6] = compound: C[C@H](C1=CC=C(C=C1)C(=O)NC2=C3C=CNC3=NC=C2)N
How it was run: as §1

duvelisib = compound: C[C@H](Nc1ncnc2nc[nH]c12)c1cc2cccc(Cl)c2c(=O)n1-c1ccccc1 [duvelisib]
How it was run: as §1

gandotinib = compound: Cc1cc(Nc2cc(CN3CCOCC3)c3nc(C)c(Cc4ccc(Cl)cc4F)n3n2)n[nH]1 [gandotinib]
How it was run: as §1

tozasertib = compound: Cc1cc(Nc2cc(N3CCN(C)CC3)nc(Sc3ccc(NC(=O)C4CC4)cc3)n2)n[nH]1 [tozasertib]
How it was run: as §1

[7] = compound: Cc1cc(SCc2sc(-c3ccc(C(F)(F)F)cc3)nc2C)ccc1OCC(=O)O
How it was run: as §1

doramapimod = compound: Cc1ccc(-n2nc(C(C)(C)C)cc2NC(=O)Nc2ccc(OCCN3CCOCC3)c3ccccc23)cc1 [doramapimod]
How it was run: as §1

ispinesib = compound: Cc1ccc(C(=O)N(CCCN)[C@@H](c2nc3cc(Cl)ccc3c(=O)n2Cc2ccccc2)C(C)C)cc1 [ispinesib]
How it was run: as §1

Chain of UniProt Q13409 (Q13409 whole entry, looked up): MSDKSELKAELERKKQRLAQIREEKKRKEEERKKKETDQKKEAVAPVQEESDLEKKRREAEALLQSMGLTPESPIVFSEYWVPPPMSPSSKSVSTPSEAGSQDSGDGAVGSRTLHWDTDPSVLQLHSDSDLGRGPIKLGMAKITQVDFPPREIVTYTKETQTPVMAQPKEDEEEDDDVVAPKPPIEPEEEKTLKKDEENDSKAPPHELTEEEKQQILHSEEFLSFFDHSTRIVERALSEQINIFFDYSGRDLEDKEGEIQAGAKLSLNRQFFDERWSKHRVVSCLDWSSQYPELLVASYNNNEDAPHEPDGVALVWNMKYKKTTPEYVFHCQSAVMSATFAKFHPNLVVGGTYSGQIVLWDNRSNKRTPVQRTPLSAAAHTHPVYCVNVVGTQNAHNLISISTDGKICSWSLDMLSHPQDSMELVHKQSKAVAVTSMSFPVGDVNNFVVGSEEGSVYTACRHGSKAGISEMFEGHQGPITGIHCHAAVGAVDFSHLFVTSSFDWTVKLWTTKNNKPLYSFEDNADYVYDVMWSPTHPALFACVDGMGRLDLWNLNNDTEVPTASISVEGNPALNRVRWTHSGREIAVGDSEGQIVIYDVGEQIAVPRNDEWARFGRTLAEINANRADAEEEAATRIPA
Chain of UniProt P60842 (P60842 whole entry, looked up): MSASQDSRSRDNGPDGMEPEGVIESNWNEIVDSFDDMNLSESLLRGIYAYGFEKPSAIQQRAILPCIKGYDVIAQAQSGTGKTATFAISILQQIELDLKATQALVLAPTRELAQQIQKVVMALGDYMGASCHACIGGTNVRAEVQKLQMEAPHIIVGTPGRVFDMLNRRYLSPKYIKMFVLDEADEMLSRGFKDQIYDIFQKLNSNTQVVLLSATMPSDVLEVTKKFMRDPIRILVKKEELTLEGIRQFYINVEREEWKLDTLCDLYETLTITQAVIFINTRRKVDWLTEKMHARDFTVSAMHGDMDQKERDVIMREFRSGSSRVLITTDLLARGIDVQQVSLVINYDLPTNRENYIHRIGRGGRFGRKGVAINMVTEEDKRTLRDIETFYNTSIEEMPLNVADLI
Chain of UniProt P98082 (P98082 whole entry, looked up): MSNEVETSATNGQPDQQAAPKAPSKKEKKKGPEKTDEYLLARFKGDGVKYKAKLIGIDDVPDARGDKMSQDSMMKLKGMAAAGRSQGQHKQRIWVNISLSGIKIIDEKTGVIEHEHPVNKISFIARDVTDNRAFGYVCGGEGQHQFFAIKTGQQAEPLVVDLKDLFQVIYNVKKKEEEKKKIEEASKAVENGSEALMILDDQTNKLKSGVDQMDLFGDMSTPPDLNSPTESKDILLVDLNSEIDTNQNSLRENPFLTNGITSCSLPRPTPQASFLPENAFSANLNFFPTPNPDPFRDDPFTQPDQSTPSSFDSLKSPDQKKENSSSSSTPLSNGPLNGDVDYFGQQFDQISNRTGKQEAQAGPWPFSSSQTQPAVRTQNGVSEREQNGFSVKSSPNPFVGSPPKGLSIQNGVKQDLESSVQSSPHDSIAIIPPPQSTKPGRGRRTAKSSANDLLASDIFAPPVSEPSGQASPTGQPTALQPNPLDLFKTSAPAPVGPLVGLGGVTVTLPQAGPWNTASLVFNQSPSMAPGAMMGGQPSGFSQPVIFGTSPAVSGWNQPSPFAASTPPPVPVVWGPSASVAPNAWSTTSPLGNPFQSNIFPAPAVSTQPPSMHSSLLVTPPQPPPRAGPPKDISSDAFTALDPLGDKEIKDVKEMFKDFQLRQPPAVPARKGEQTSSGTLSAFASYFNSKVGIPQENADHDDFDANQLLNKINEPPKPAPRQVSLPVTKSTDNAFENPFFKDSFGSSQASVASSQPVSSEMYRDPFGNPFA
Chain of UniProt O60911 (O60911 whole entry, looked up): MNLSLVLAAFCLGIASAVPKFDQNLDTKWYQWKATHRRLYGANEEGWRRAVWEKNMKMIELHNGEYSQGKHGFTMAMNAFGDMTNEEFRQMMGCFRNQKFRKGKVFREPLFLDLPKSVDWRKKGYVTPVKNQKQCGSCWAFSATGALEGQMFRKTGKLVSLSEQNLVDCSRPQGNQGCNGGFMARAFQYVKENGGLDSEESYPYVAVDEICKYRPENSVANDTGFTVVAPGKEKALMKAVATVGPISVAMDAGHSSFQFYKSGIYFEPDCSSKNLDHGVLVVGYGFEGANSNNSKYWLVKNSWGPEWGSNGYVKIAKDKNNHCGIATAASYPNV
Chain of UniProt Q8IYI6 (Q8IYI6 whole entry, looked up): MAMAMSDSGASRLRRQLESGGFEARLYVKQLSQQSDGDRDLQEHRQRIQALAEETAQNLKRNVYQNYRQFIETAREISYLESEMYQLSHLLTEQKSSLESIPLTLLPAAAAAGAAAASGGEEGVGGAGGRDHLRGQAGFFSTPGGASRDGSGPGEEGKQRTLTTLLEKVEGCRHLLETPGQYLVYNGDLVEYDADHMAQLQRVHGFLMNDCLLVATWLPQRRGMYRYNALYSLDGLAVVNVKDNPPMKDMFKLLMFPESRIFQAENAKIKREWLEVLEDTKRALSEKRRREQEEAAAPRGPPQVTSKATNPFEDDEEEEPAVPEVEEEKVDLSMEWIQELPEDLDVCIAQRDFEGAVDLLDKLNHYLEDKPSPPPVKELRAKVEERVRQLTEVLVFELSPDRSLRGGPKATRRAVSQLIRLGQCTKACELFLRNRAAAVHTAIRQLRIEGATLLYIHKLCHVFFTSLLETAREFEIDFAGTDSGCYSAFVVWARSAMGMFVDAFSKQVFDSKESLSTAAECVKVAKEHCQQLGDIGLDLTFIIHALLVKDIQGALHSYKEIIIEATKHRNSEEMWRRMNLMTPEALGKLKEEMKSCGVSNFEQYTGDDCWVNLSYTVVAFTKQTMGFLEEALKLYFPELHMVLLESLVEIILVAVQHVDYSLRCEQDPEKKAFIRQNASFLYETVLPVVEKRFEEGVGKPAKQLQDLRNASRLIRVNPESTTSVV
Chain of UniProt Q9NRY5 (Q9NRY5 whole entry, looked up): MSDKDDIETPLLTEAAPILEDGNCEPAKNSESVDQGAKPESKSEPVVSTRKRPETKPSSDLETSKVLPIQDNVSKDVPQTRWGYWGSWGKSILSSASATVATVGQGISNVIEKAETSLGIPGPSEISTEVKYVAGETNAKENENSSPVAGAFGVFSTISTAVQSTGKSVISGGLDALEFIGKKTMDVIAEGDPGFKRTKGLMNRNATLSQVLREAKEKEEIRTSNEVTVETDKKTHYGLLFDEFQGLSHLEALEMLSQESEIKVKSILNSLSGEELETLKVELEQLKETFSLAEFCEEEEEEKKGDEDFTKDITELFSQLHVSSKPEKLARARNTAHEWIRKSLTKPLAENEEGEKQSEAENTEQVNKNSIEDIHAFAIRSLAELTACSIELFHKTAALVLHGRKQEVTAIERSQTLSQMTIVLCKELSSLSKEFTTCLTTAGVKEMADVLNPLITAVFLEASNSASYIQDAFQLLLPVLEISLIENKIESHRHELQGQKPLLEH
Chain of UniProt Q9BU89 (Q9BU89 whole entry, looked up): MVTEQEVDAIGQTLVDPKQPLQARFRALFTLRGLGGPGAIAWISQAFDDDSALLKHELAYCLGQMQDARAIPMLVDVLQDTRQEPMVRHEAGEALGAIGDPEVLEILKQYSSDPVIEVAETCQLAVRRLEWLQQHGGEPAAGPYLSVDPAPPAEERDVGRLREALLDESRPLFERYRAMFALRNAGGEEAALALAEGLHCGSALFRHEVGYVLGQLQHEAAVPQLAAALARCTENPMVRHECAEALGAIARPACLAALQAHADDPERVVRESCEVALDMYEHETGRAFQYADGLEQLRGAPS
Chain of UniProt Q0VG06 (Q0VG06 whole entry, looked up): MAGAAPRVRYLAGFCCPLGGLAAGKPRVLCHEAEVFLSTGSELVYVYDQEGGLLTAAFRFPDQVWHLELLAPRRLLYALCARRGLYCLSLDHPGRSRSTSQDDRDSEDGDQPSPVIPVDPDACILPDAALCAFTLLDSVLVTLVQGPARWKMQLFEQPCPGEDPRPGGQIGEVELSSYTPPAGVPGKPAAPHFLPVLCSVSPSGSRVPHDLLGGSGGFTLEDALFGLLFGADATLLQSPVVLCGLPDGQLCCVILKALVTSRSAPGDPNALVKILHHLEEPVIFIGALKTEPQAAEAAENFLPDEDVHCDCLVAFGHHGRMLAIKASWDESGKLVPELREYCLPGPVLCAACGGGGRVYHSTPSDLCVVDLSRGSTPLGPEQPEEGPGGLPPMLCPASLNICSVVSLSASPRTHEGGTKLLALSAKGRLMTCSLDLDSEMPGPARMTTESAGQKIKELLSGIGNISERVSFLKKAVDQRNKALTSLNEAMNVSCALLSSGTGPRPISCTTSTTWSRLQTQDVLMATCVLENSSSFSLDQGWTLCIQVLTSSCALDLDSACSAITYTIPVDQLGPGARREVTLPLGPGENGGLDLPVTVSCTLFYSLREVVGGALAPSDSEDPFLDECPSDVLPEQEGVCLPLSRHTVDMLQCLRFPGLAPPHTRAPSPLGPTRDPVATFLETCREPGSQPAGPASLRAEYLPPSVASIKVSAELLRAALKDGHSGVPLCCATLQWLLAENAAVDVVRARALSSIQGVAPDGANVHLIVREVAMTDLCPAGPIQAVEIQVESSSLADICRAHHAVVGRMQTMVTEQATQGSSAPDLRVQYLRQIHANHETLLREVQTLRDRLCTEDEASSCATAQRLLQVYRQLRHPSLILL
Chain of UniProt Q9HBU6 (Q9HBU6 whole entry, looked up): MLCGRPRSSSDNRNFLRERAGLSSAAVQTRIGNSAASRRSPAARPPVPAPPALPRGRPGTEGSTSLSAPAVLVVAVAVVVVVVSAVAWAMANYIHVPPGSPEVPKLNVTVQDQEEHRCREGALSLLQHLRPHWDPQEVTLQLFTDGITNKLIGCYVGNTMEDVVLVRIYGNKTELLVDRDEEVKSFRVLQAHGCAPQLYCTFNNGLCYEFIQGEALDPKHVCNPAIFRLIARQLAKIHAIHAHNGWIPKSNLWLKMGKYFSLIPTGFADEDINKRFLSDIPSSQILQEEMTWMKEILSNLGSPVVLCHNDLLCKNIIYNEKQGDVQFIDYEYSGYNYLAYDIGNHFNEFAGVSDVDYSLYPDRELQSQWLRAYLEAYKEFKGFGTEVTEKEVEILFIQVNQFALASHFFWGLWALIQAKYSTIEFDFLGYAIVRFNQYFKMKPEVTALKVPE

| Target | log2 fold change [1] | log2 fold change (filanesib) | log2 fold change (zotarolimus) | log2 fold change (idasanutlin) | log2 fold change (alisertib) | log2 fold change [2] | log2 fold change (gefitinib) | log2 fold change [3] | log2 fold change (lapatinib) | log2 fold change (pictilisib) | log2 fold change [4] | log2 fold change (crizotinib) | log2 fold change [5] | log2 fold change [6] | log2 fold change (duvelisib) | log2 fold change (gandotinib) | log2 fold change (tozasertib) | log2 fold change [7] | log2 fold change (doramapimod) | log2 fold change (ispinesib) |
| --- | --- | --- | --- | --- | --- | --- | --- | --- | --- | --- | --- | --- | --- | --- | --- | --- | --- | --- | --- | --- |
| DYNC1I2 isoform 5 (UniProt Q13409) | 0.012 | 0.003 | 0.025 | 0.025 | -0.051 | 0 | -0.003 | 0.004 | 0.021 | 0.035 | 0.026 | 0.055 | -0.035 | -0.007 | 0.019 | 0.027 | -0.022 | -0.007 | -0.011 | 0.028 |
| FAM114A2 (UniProt Q9NRY5) | 0 | -0.131 | -0.01 | -0.036 | -0.038 | -0.093 | 0.002 | 0.035 | -0.009 | -0.02 | -0.005 | -0.197 | 0.026 | -0.026 | 0.014 | -0.06 | 0.002 | 0.011 | -0.052 | -0.096 |
| DAB2 (UniProt P98082) | -0.009 | 0.079 | 0 | -0.055 | -0.081 | 0.155 | 0.024 | 0.011 | -0.005 | 0.071 | -0.04 | -0.099 | 0.049 | -0.052 | -0.021 | -0.021 | -0.023 | 0.069 | 0.022 | -0.091 |
| DOHH (UniProt Q9BU89) | -0.4 | -0.151 | 0.022 | -0.038 | -0.062 | -0.041 | 0.201 | 0.084 | -0.006 | -0.171 | 0.049 | 0.06 | 0.287 | -0.154 | 0.055 | 0.029 | 0.127 | 0.022 | 0.005 | -0.015 |
| CTSV (UniProt O60911) | -0.006 | -0.112 | -0.011 | -0.036 | -0.042 | -0.002 | 0.056 | 0.141 | -0.064 | 0.135 | 0.073 | -1.59 (active) | 0.099 | -0.01 | -0.039 | -0.334 | -0.031 | -0.04 | -0.005 | -0.453 (active) |
| FAAP100 (UniProt Q0VG06) | -0.008 | -0.012 | -0.025 | 0.055 | -0.044 | -0.095 | 0.036 | 0.004 | 0.011 | -0.067 | -0.043 | -0.027 | 0.142 | -0.051 | 0.041 | -0.096 | -0.023 | -0.077 | 0.033 | -0.006 |
| EEA1 (UniProt Q15075) | 0.041 | -0.012 | -0.028 | 0.017 | -0.031 | 0.002 | 0.007 | 0.036 | 0.021 | 0 | -0.007 | -0.007 | -0.014 | -0.046 | 0.006 | 0.02 | -0.012 | -0.04 | 0.002 | -0.22 (active) |
| EIF4A1 (UniProt P60842) | 0.061 | -0.11 | -0.009 | -0.075 | -0.004 | -0.01 | 0.004 | -0.027 | 0.016 | -0.088 | -0.055 | -0.058 | 0.03 | -0.015 | 0.007 | -0.206 | -0.008 | 0.047 | 0.025 | -0.11 |
| ETNK1 (UniProt Q9HBU6) | -0.083 | -0.172 | 0.016 | -0.105 | -0.045 | 0.013 | -0.02 | 0.01 | 0.078 | -0.044 | -0.006 | -0.022 | 0.088 | -0.032 | 0.075 | -0.057 | 0.021 | 0.118 | 0.001 | 0.059 |
| DBR1 (UniProt Q9UK59) | 0.051 | 0.036 | -0.003 | 0.015 | -0.018 | 0.017 | -0.049 | 0.054 | -0.021 | -0.064 | -0.034 | -0.022 | 0.061 | -0.014 | -0.072 | 0.003 | -0.051 | 0.01 | 0.02 | 0.058 |
| EXOC8 (UniProt Q8IYI6) | 0.005 | -0.044 | 0.056 | -0.072 | 0.014 | 0.038 | -0.047 | -0.003 | -0.054 | -0.156 | -0.062 | -0.32 (active) | 0.109 | 0.053 | 0.004 | -0.203 | 0.048 | 0.063 | 0.007 | -0.364 (active) |
| DIP2A (UniProt Q14689) | -0.097 | 0.028 | -0.018 | -0.047 | 0.357 | -0.098 | 0.008 | -0.004 | -0.047 | 0.103 | -0.094 | 0.087 | 0.159 | -0.01 | 0.071 | 0.023 | -0.077 | 0.081 | 0.141 | 0.01 |
| EDC3 (UniProt Q96F86) | 0.02 | 0.112 | -0.156 | 0.065 | 0.02 | 0.046 | -0.013 | -0.337 | -0.019 | -0.187 | 0.002 | -0.237 | -0.439 (active) | -0.014 | -0.14 | -0.023 | -0.025 | 0.066 | 0.05 | -0.121 |
